# Laboratory results published in paper PMC7862700, “An all-to-all approach to the identification of sequence-specific readers for epigenetic DNA modifications on cytosine”.
# Columns and labels:
# Assay in all cases: DAPPL (digital affinity profiling via proximity ligation, sequencing); 10 mM Tris-HCl pH 7.5, 50 mM NaCl, 1 mM DTT, 4% glycerol, room temperature, 30 min; GST-TFs on glutathione beads, 16-mer random dsDNA library, 0.1% formaldehyde crosslink after washing; high values mean tight binding
# FEV = molecular target: T1, FEV (Homo sapiens, UniProt Q99581 1-238); settings: protein: recombinant; tags: N-terminal GST; dsDNA, one strand shown
# T1 sequence: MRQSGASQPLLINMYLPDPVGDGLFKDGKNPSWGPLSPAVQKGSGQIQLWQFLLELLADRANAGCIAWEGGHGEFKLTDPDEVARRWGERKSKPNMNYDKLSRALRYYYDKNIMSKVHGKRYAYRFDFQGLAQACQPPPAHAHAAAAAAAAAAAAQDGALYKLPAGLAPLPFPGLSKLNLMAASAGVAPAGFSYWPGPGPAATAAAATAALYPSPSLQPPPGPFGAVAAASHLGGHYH
# Procedure, shortened: (§1)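 After expression in yeast as GST fusions, human transcription factors were bound to glutathione beads, DNA-barcoded and mixed with a tag-only sample. The pools were incubated with 200 nmole of a 16-mer random double-stranded DNA library in Tris/NaCl/DTT/glycerol buffer (30 min, room temperature), washed and crosslinked with 0.1% formaldehyde. Proximity ligation with BsaI/T4 ligase ran for 1 h at 37 °C, before PCR amplification and sequencing on an Illumina NextSeq500. Binding signal is a hexamer's read frequency for a factor divided by its frequency for the tag-only sample.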
# ETV5 = ETV5 (Homo sapiens, UniProt P41161 1-510); settings: protein: recombinant; tags: N-terminal GST; dsDNA, one strand shown
# Chain of ETV5 (P41161 whole entry): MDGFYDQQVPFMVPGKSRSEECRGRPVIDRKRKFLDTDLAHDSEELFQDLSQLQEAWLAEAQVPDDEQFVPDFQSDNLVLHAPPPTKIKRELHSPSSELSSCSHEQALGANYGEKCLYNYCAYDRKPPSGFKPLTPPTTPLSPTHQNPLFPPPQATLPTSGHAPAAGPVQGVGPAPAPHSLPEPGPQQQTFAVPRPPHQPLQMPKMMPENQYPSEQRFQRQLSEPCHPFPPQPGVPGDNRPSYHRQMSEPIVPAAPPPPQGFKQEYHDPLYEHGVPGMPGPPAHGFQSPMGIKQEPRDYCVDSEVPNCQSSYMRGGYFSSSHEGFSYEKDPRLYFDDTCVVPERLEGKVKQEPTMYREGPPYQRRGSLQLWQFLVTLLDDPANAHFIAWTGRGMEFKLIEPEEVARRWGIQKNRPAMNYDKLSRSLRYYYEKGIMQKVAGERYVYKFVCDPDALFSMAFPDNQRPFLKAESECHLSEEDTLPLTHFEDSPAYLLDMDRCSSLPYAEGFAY
# Procedure, shortened: as §1
# HSF1 = HSF1 (Homo sapiens, UniProt Q00613 1-529); settings: protein: recombinant; tags: N-terminal GST; chain copies: 3; dsDNA, one strand shown
# Chain of HSF1 (Q00613 whole entry): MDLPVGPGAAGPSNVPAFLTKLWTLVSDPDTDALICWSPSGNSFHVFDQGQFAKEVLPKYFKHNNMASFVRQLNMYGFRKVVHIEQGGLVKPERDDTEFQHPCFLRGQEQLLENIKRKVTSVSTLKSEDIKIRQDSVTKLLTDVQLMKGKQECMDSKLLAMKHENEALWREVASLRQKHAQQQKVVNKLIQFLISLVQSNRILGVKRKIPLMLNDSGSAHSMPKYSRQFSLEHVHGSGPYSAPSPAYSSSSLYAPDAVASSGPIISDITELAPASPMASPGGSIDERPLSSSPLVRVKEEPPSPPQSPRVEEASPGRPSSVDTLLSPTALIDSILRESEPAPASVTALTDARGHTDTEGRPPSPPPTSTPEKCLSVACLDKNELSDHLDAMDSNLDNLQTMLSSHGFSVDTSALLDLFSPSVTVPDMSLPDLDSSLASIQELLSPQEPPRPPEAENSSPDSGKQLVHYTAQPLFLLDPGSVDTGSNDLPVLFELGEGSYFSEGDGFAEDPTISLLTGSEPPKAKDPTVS
# Procedure, shortened: as §1
# SPIC = molecular target: T2, SPIC (Homo sapiens, UniProt Q8N5J4 1-248); settings: protein: recombinant; tags: N-terminal GST; dsDNA, one strand shown
# T2 sequence: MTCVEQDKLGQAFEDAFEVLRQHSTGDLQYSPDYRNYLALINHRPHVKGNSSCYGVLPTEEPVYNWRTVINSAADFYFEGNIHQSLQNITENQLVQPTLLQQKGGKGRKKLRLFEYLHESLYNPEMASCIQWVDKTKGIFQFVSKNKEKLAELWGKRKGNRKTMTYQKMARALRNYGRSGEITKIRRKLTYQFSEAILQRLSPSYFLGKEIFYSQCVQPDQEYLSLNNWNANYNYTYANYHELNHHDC
# Procedure, shortened: as §1
# ELF4 = ELF4 (Homo sapiens, UniProt Q99607 1-663); settings: protein: recombinant; tags: N-terminal GST; dsDNA, one strand shown
# Chain of ELF4 (Q99607 whole entry): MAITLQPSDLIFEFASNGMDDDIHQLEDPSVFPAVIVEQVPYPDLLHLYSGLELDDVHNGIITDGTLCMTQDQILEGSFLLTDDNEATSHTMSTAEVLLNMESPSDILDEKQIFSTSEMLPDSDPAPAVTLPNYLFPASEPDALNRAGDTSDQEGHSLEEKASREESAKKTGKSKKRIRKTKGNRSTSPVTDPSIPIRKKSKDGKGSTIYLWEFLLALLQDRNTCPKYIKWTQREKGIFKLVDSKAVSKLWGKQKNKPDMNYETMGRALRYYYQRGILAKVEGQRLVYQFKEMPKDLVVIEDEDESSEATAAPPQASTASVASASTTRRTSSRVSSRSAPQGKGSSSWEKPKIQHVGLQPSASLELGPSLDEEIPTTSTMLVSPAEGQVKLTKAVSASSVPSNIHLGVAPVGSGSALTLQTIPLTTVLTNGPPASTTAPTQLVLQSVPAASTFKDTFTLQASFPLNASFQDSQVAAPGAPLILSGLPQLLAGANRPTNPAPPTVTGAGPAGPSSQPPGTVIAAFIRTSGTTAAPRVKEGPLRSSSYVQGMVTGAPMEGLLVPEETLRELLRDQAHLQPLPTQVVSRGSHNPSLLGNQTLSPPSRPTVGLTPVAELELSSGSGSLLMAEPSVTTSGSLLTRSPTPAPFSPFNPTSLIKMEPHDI
# Procedure, shortened: as §1
# ELK4 = molecular target: T3, ELK4 (Homo sapiens, UniProt P28324-2 1-405); settings: protein: recombinant; tags: N-terminal GST; dsDNA, one strand shown
# T3 sequence: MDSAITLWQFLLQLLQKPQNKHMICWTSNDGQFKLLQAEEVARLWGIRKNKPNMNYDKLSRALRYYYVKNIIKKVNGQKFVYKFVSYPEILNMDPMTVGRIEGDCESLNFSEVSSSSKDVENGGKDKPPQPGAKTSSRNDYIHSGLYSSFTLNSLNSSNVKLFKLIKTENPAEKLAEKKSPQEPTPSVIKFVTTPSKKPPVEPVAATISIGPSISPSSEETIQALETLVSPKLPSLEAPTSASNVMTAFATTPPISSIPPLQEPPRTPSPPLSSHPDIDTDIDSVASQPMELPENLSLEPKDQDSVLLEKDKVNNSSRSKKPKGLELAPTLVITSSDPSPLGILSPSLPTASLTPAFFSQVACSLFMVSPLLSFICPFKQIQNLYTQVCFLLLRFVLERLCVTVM
# Procedure, shortened: as §1
# ETV2 = molecular target: T4, ETV2 (Homo sapiens, UniProt O00321 1-342); settings: protein: recombinant; tags: N-terminal GST; dsDNA, one strand shown
# T4 sequence: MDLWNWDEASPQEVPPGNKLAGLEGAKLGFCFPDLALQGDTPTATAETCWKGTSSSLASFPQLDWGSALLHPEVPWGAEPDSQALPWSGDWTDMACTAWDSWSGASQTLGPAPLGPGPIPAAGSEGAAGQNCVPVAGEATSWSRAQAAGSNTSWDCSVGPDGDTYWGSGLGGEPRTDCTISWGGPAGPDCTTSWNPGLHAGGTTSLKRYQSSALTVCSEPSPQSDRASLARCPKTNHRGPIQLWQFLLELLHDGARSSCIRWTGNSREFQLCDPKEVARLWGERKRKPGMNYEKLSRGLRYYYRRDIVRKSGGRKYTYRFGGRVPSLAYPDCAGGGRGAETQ
# Procedure, shortened: as §1
# ELF3 = molecular target: T5, ELF3 (Homo sapiens, UniProt P78545 1-371); settings: protein: recombinant; tags: N-terminal GST; dsDNA, one strand shown
# T5 sequence: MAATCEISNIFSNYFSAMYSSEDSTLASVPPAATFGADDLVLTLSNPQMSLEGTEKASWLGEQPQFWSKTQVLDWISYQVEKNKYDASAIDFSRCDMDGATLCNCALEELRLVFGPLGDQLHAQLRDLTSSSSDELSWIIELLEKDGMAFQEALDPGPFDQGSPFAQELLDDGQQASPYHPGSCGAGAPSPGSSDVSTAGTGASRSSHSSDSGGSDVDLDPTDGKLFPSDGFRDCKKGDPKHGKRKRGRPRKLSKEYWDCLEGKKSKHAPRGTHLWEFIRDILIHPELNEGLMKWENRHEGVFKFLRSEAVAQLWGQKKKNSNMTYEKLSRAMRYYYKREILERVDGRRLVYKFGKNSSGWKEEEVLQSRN
# Procedure, shortened: as §1
# CRX = CRX (Homo sapiens, UniProt O43186 1-299); settings: protein: recombinant; tags: N-terminal GST; dsDNA, one strand shown
# Chain of CRX (O43186 whole entry): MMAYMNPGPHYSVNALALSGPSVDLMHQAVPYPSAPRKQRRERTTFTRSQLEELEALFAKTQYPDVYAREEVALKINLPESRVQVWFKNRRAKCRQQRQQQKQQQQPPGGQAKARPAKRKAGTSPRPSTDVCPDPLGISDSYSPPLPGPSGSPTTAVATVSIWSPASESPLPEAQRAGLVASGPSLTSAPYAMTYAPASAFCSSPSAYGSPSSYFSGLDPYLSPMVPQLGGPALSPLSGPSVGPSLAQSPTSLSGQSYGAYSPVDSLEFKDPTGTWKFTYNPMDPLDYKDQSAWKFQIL
# Procedure, shortened: as §1
# ETV1 = ETV1 (Homo sapiens, UniProt P50549 1-477); settings: protein: recombinant; tags: N-terminal GST; dsDNA, one strand shown
# Chain of ETV1 (P50549 whole entry): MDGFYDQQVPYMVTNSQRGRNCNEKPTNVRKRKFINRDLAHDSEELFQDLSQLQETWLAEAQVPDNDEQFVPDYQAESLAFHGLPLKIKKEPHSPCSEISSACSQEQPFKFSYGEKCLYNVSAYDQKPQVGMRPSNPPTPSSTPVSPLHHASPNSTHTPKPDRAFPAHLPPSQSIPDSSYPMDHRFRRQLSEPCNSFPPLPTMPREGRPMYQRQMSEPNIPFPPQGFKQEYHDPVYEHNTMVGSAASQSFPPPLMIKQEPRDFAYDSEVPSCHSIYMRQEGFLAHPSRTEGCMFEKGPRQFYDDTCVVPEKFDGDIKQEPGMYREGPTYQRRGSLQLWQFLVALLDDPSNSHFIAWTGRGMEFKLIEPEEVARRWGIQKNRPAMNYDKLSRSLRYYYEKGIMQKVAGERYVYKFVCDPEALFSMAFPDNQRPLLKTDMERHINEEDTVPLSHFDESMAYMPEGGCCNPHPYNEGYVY
# Procedure, shortened: as §1
# ERF = molecular target: T6, ERF (Homo sapiens, UniProt P50548 1-548); settings: protein: recombinant; tags: N-terminal GST; dsDNA, one strand shown
# T6 sequence: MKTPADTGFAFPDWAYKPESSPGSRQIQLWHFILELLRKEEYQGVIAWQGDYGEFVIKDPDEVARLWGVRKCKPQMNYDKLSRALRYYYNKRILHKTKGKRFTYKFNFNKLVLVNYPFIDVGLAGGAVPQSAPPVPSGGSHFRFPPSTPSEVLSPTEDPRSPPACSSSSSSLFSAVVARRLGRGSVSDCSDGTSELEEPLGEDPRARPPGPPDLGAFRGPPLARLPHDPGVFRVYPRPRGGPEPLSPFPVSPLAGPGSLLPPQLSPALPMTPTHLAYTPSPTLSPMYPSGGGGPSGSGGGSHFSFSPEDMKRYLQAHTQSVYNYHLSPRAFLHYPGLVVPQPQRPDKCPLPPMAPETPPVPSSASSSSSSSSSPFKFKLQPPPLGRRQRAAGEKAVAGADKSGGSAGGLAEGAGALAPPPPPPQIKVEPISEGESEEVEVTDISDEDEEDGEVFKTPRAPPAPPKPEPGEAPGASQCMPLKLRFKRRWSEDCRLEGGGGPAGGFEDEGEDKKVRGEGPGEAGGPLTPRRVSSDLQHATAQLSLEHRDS
# Procedure, shortened: as §1
# ETV3L = molecular target: T7, ETV3L (Homo sapiens, UniProt Q6ZN32 1-361); settings: protein: recombinant; tags: N-terminal GST; dsDNA, one strand shown
# T7 sequence: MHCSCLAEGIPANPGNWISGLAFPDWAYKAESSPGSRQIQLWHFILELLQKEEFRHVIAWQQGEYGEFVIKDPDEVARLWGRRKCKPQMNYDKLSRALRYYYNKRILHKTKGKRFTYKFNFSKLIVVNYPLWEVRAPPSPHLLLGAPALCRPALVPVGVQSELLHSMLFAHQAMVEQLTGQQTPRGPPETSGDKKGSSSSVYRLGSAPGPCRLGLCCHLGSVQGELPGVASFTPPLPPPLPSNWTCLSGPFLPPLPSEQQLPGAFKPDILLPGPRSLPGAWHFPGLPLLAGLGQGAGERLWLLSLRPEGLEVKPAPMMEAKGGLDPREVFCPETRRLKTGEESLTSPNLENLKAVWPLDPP
# Procedure, shortened: as §1
# ETS2 = molecular target: T8, ETS2 (Homo sapiens, UniProt P15036 1-469); settings: protein: recombinant; tags: N-terminal GST; dsDNA, one strand shown
# T8 sequence: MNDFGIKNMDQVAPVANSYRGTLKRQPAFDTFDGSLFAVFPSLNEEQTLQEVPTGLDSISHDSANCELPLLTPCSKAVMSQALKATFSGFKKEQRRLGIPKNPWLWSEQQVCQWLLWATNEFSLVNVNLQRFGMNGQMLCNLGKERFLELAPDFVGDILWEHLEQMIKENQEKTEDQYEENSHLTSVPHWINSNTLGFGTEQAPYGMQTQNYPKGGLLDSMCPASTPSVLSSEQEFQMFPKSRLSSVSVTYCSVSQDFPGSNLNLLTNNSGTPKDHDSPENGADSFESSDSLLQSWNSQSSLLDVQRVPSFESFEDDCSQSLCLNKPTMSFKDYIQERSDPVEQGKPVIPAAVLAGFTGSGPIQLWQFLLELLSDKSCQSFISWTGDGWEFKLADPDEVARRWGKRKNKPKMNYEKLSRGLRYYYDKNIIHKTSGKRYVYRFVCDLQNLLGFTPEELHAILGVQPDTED
# Procedure, shortened: as §1
# SPDEF = molecular target: T9, SPDEF (Homo sapiens, UniProt O95238 1-335); settings: protein: recombinant; tags: N-terminal GST; dsDNA, one strand shown
# T9 sequence: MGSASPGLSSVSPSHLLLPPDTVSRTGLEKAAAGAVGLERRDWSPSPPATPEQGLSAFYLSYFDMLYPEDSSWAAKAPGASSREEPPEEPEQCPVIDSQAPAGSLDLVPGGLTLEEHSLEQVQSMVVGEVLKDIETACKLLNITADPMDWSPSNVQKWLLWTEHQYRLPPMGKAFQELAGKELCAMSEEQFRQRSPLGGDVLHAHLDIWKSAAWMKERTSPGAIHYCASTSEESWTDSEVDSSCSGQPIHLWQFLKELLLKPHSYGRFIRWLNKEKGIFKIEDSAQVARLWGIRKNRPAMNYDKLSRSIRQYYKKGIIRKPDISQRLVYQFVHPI
# Procedure, shortened: as §1
# ETV7 = molecular target: T10, ETV7 (Homo sapiens, UniProt Q9Y603 1-341); settings: protein: recombinant; tags: N-terminal GST; dsDNA, one strand shown
# T10 sequence: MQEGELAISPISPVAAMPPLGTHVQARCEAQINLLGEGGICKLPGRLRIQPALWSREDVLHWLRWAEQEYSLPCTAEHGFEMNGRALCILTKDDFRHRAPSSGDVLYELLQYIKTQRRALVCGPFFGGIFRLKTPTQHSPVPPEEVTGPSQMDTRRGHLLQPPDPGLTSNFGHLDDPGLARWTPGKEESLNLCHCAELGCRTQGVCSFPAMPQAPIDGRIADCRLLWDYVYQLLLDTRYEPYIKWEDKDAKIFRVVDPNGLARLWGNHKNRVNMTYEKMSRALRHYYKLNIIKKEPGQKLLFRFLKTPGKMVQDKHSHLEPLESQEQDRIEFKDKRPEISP
# Procedure, shortened: as §1
# ELF5 = molecular target: T11, ELF5 (Homo sapiens, UniProt Q9UKW6-2 1-255); settings: protein: recombinant; tags: N-terminal GST; dsDNA, one strand shown
# T11 sequence: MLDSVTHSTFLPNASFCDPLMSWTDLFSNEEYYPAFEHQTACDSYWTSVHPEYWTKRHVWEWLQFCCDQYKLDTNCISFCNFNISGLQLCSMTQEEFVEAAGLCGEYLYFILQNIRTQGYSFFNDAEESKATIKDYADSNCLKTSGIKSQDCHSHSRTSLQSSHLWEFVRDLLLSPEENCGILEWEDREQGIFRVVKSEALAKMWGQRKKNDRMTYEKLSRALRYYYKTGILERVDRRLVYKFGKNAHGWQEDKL
# Procedure, shortened: as §1
# ETV3 = molecular target: T12, ETV3 (Homo sapiens, UniProt P41162-2 1-143); settings: protein: recombinant; tags: N-terminal GST; dsDNA, one strand shown
# T12 sequence: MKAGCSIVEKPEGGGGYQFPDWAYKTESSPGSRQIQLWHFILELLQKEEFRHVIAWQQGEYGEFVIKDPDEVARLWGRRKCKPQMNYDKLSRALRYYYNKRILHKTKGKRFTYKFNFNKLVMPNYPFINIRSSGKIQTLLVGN
# Procedure, shortened: as §1
# ETV6 = ETV6 (Homo sapiens, UniProt P41212 1-452); settings: protein: recombinant; tags: N-terminal GST; dsDNA, one strand shown
# Chain of ETV6 (P41212 whole entry): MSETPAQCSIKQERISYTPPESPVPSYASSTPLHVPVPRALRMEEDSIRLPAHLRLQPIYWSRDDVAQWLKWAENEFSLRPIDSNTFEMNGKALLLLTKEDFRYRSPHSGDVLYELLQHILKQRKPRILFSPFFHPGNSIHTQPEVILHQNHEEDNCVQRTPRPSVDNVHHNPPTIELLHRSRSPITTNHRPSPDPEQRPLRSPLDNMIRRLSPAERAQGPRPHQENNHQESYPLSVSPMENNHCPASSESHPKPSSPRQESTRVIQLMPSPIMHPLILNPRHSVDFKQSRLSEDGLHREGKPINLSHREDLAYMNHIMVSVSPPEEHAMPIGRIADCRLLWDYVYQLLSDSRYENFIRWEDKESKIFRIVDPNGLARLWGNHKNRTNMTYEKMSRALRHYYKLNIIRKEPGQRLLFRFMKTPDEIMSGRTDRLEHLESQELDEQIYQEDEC
# Procedure, shortened: as §1
sequence,measurement,setting,value
TCTAAT,binding signal,FEV,"1.16 fold enrichment (6-mer frequency, TF over GST control)"
same,binding signal,ETV5,"1.17 fold enrichment (6-mer frequency, TF over GST control)"
same,binding signal,HSF1,"1.73 fold enrichment (6-mer frequency, TF over GST control)"
same,binding signal,SPIC,"1.26 fold enrichment (6-mer frequency, TF over GST control)"
same,binding signal,ELF4,"1.21 fold enrichment (6-mer frequency, TF over GST control)"
same,binding signal,ELK4,"1.18 fold enrichment (6-mer frequency, TF over GST control)"
same,binding signal,ETV2,"1.22 fold enrichment (6-mer frequency, TF over GST control)"
same,binding signal,ELF3,"1.16 fold enrichment (6-mer frequency, TF over GST control)"
same,binding signal,CRX,"2.37 fold enrichment (6-mer frequency, TF over GST control)"
same,binding signal,ETV1,"1.26 fold enrichment (6-mer frequency, TF over GST control)"
same,binding signal,ERF,"1.26 fold enrichment (6-mer frequency, TF over GST control)"
same,binding signal,ETV3L,"1.14 fold enrichment (6-mer frequency, TF over GST control)"
same,binding signal,ETS2,"1.21 fold enrichment (6-mer frequency, TF over GST control)"
same,binding signal,SPDEF,"1.21 fold enrichment (6-mer frequency, TF over GST control)"
same,binding signal,ETV7,"1.07 fold enrichment (6-mer frequency, TF over GST control)"
same,binding signal,ELF5,"1.11 fold enrichment (6-mer frequency, TF over GST control)"
same,binding signal,ETV3,"1.05 fold enrichment (6-mer frequency, TF over GST control)"
same,binding signal,ETV6,"1.2 fold enrichment (6-mer frequency, TF over GST control)"
